Growth data for 37 compounds are collected here from PubChem BioAssay (NCI).

The panel holds about 83,000 compounds, 20% with a hit somewhere; the sample as a whole holds those more often.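 Treatment: one concentration, 48 hours, 96-well format. Scoring: percent growth, with anything below 10 considered active.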 Unmarked numbers belong to inactive results. Calls of active or inactive are those of the source.

For the first assay, the system named is EKVX NSCLC. Description: NCI-60 one-dose screen, 48 h (100 = growth as untreated, 0 = no growth, -100 = all killed). The note with it: 10 µM.
On to `COc1cc2c3c(n(CCCNC(C)C)c(=O)c2cc1OC)-c1nc2c(cc1C3=O)OCO2`, for which the growth is 87.6%.
The same measure, in the same setting: the result for `COc1ccc2cc([C@H](C)C(=O)NCc3ccccc3)ccc2c1` reads 42.5%.
Same read-out and setting: the result for `O=C(Cn1nc(-c2ccccc2)ccc1=O)NNC(=S)NC1CCCCC1` reads 98.6%.
Turning to `CN1CCCN(Cc2ccc(C(=O)Nc3cccc(Nc4ccc5cc(O)ccc5n4)c3)cc2C(F)(F)F)CC1`, the growth was 71.1%.
Take `O=C1Nc2cc(Cl)ccc2/C1=C/c1cccc(OCc2ccccc2)c1`: the growth is 11.3%.
Still for that read-out and setting: the result for `C/C(=C\CC/C=C(\C)CC/C=C(\C)CC[C@@H](O)C(C)(C)O)CC/C=C(\C)CC[C@@H](O)C(C)(C)O` reads 34.5%.
Same read-out and setting: the result for `O=C(c1ccc([N+](=O)[O-])c([N+](=O)[O-])c1O)n1[nH]c(=O)c2ccccc2c1=O` reads 66.4%; that for `O=C(O)CCCCCCCCCCN1C(=O)/C(=C/c2cnc(-c3ccc(Cl)cc3)s2)SC1=S`, -12.5% (active).
The same measure, in the same setting: the result for `O=C1Nc2ccc(F)cc2/C1=C/c1cccc(OCc2ccccc2)c1` reads 18.4%; that for `COc1ccc(-c2nc(S(=O)(=O)c3ccccc3)c(S(C)(=O)=O)o2)cc1`, 94.1%; that for `COc1ccc(C(=O)NC(=S)N2CCN(c3ncnc4c3cnn4-c3ccccc3)CC2)cc1`, 81.4%.
For `C=CC(=O)Nc1nc(-c2cccc(NS(=O)(=O)c3cccc4c(N(C)C)cccc34)c2)cs1`, the growth is 29%.
As for `Cc1cc(=O)oc2cc(OCCCCOc3ccc(/C=C/C(=O)Nc4cccc(Cl)c4)cc3)ccc12`, the growth is 71.3%.
On the same count and under the same terms, the result for `COc1ccccc1C(=O)NNC(=O)CSc1nc2c(c(=O)[nH]1)CCCC2` reads 91.5%; that for `NC1=NC(c2ccccc2Cl)N=C(Nc2nn[nH]n2)N1` (centres undefined), 96.2%.
Still for that read-out and setting: the result for `COc1ccc2nc(Cl)c(-c3cc(-c4ccccc4)nc(=O)[nH]3)cc2c1` reads 73.3%; that for `O=c1[nH]n(C(=S)N/N=C/c2ccc(F)cc2)c(=O)c2ccccc12`, 88.2%; that for `O=C(CS(=O)(=O)c1oc(-c2ccc(Cl)cc2)nc1S(=O)(=O)c1ccccc1)N1CCCC1`, 74.9%.
Turning to `O=C1Nc2cc(Cl)ccc2/C1=C/c1cccc(OCc2ccc(Br)cc2F)c1`, the growth was 10.5%.
The same measure, in the same setting: the result for `Cc1nc2c(cnn2-c2ccccc2)c(=O)n1-c1ccc(NC(=O)c2ccc(F)cc2)cc1` reads 30.2%; that for `S=c1nc(-c2ccccc2)cc(-c2cc3ccccc3nc2Cl)[nH]1`, 70%.
With `Cc1ccc(C(=O)Nc2ccc(-n3c(C)nc4c(cnn4-c4ccccc4)c3=O)cc2)cc1`, the growth was 30.5%.
The same measure, in the same setting: the result for `Cc1cc(C)nc(NS(=O)(=O)c2ccc(N/C(N)=N/c3nccc(-c4cccs4)n3)cc2)n1` reads 83.5%; that for `COc1ccc(CN2[C@H](C(=O)NCc3ccc(C(=O)NO)cc3)Cc3c([nH]c4ccccc34)[C@H]2C2CC2)cc1`, 51.6%; that for `O=C1Nc2ccc(Cl)cc2/C1=C/c1cccc(OCc2ccccc2)c1`, 19.4%.
`O=C(Cn1cc(CSc2nnc3oc4ccccc4n23)nn1)Nc1ccc(Br)cc1`: the growth is 78.5%.
For the compound `CCN1CCN(c2ccc(NC(=O)Nc3ccc(-c4cc(C(=O)NC)c5ncccc5n4)cc3)cc2C(F)(F)F)CC1`, the growth was -100% (active).
The same measure, in the same setting: the result for `COc1ccc(-c2nc(S(=O)(=O)c3ccc(C)cc3)c(S(=O)(=O)CC(=O)N(C)Cc3ccccc3)o2)cc1` reads 84.6%.
The same measure, in the same setting: the result for `COC[C@@H](CC(C)C)N=C1NC(=O)/C(=C/c2ccc3ncsc3c2)N1` reads 17.8%; that for `CC(C)Sc1nc(NC2CC2)c(C#N)c(-c2ccccc2)n1`, 77.4%.
Same read-out and setting: the result for `CCOC(=O)N/C(=C1/OCCN1C)[P+](c1ccccc1)(c1ccccc1)c1ccccc1` reads 64.3%; that for `CS(=O)(=O)Nc1ccc(-c2ccc3c(c2)ncn3-c2ccc(NC(=O)Nc3ccc(Cl)c(C(F)(F)F)c3)cc2)cc1`, -60.3% (active).
Consider `CN1CCc2c(sc3ncnc(N/N=C/c4cn(-c5ccccc5)nc4-c4ccc(Cl)cc4)c23)C1`, for which the growth is 19.8%.
With `CC1(c2ccccc2)NC(=O)N(CC(=O)Nc2ccc(C(=O)/C=C/c3ccc(Br)cc3)cc2)C1=O` (centres undefined), the growth was 55%.
The same measure, in the same setting: the result for `O=C(CN1CCN(c2ncnc3c2cnn3-c2ccccc2)CC1)Nc1nncs1` reads -44.8% (active); that for `COc1ccc(C=CC(=O)c2ccc(-n3c(C)nc4c(cnn4-c4ccccc4)c3=O)cc2)cc1`, 42.9%.
On the same count and under the same terms, the result for `O=C(c1ccc(-n2c(=O)[nH]c3ccccc3c2=O)cc1)N1CCOCC1` reads 101%.

The test system of a further assay is SN12C renal. The assay is described as above. Particulars: 10 µM.
As for `COc1cc2c3c(n(CCCNC(C)C)c(=O)c2cc1OC)-c1nc2c(cc1C3=O)OCO2`, the growth is -88.9% (active).
The same measure, in the same setting: the result for `COc1ccc2cc([C@H](C)C(=O)NCc3ccccc3)ccc2c1` reads 33.5%; that for `O=C(Cn1nc(-c2ccccc2)ccc1=O)NNC(=S)NC1CCCCC1`, 101%; that for `CN1CCCN(Cc2ccc(C(=O)Nc3cccc(Nc4ccc5cc(O)ccc5n4)c3)cc2C(F)(F)F)CC1`, 86.8%.
`O=C1Nc2cc(Cl)ccc2/C1=C/c1cccc(OCc2ccccc2)c1`: the growth was -26.7% (active).
Regarding `C/C(=C\CC/C=C(\C)CC/C=C(\C)CC[C@@H](O)C(C)(C)O)CC/C=C(\C)CC[C@@H](O)C(C)(C)O`, the growth is 12%.
On the same count and under the same terms, the result for `O=C(c1ccc([N+](=O)[O-])c([N+](=O)[O-])c1O)n1[nH]c(=O)c2ccccc2c1=O` reads 70.2%; that for `O=C(O)CCCCCCCCCCN1C(=O)/C(=C/c2cnc(-c3ccc(Cl)cc3)s2)SC1=S`, -57.4% (active).
With `O=C1Nc2ccc(F)cc2/C1=C/c1cccc(OCc2ccccc2)c1`, the growth is 20.2%.
Same read-out and setting: the result for `COc1ccc(-c2nc(S(=O)(=O)c3ccccc3)c(S(C)(=O)=O)o2)cc1` reads -63.7% (active).
Turning to `COc1ccc(C(=O)NC(=S)N2CCN(c3ncnc4c3cnn4-c3ccccc3)CC2)cc1`, the growth is 46%.
Still for that read-out and setting: the result for `C=CC(=O)Nc1nc(-c2cccc(NS(=O)(=O)c3cccc4c(N(C)C)cccc34)c2)cs1` reads -56.6% (active); that for `Cc1cc(=O)oc2cc(OCCCCOc3ccc(/C=C/C(=O)Nc4cccc(Cl)c4)cc3)ccc12`, 73.8%; that for `COc1ccccc1C(=O)NNC(=O)CSc1nc2c(c(=O)[nH]1)CCCC2`, 102%.
Take `NC1=NC(c2ccccc2Cl)N=C(Nc2nn[nH]n2)N1` (centres undefined): the growth was 107%.
Turning to `COc1ccc2nc(Cl)c(-c3cc(-c4ccccc4)nc(=O)[nH]3)cc2c1`, the growth is 42.9%.
As to `O=c1[nH]n(C(=S)N/N=C/c2ccc(F)cc2)c(=O)c2ccccc12`, the growth was 71.2%.
On the same count and under the same terms, the result for `O=C(CS(=O)(=O)c1oc(-c2ccc(Cl)cc2)nc1S(=O)(=O)c1ccccc1)N1CCCC1` reads -26.2% (active).
The same measure, in the same setting: the result for `O=C1Nc2cc(Cl)ccc2/C1=C/c1cccc(OCc2ccc(Br)cc2F)c1` reads 17.6%; that for `Cc1nc2c(cnn2-c2ccccc2)c(=O)n1-c1ccc(NC(=O)c2ccc(F)cc2)cc1`, 74.4%.
With `S=c1nc(-c2ccccc2)cc(-c2cc3ccccc3nc2Cl)[nH]1`, the growth is 88.3%.
Consider `Cc1ccc(C(=O)Nc2ccc(-n3c(C)nc4c(cnn4-c4ccccc4)c3=O)cc2)cc1`, for which the growth was 73.3%.
Same read-out and setting: the result for `Cc1cc(C)nc(NS(=O)(=O)c2ccc(N/C(N)=N/c3nccc(-c4cccs4)n3)cc2)n1` reads 96.9%; that for `COc1ccc(CN2[C@H](C(=O)NCc3ccc(C(=O)NO)cc3)Cc3c([nH]c4ccccc34)[C@H]2C2CC2)cc1`, 70.5%.
With `O=C1Nc2ccc(Cl)cc2/C1=C/c1cccc(OCc2ccccc2)c1`, the growth was 36.1%.
On the same count and under the same terms, the result for `O=C(Cn1cc(CSc2nnc3oc4ccccc4n23)nn1)Nc1ccc(Br)cc1` reads 61.5%; that for `CCN1CCN(c2ccc(NC(=O)Nc3ccc(-c4cc(C(=O)NC)c5ncccc5n4)cc3)cc2C(F)(F)F)CC1`, -96.5% (active).
Still for that read-out and setting: the result for `COc1ccc(-c2nc(S(=O)(=O)c3ccc(C)cc3)c(S(=O)(=O)CC(=O)N(C)Cc3ccccc3)o2)cc1` reads 47.4%; that for `COC[C@@H](CC(C)C)N=C1NC(=O)/C(=C/c2ccc3ncsc3c2)N1`, 13.6%.
Consider `CC(C)Sc1nc(NC2CC2)c(C#N)c(-c2ccccc2)n1`, for which the growth is 77.5%.
Same read-out and setting: the result for `CCOC(=O)N/C(=C1/OCCN1C)[P+](c1ccccc1)(c1ccccc1)c1ccccc1` reads 76.6%.
Same read-out and setting: the result for `CS(=O)(=O)Nc1ccc(-c2ccc3c(c2)ncn3-c2ccc(NC(=O)Nc3ccc(Cl)c(C(F)(F)F)c3)cc2)cc1` reads -68.7% (active).
Same read-out and setting: the result for `CN1CCc2c(sc3ncnc(N/N=C/c4cn(-c5ccccc5)nc4-c4ccc(Cl)cc4)c23)C1` reads 24.9%; that for `CC1(c2ccccc2)NC(=O)N(CC(=O)Nc2ccc(C(=O)/C=C/c3ccc(Br)cc3)cc2)C1=O` (centres undefined), 51.2%; that for `O=C(CN1CCN(c2ncnc3c2cnn3-c2ccccc2)CC1)Nc1nncs1`, -54.7% (active).
As for `COc1ccc(C=CC(=O)c2ccc(-n3c(C)nc4c(cnn4-c4ccccc4)c3=O)cc2)cc1`, the growth was 81.6%.
Take `O=C(c1ccc(-n2c(=O)[nH]c3ccccc3c2=O)cc1)N1CCOCC1`: the growth is 89.8%.
